# Source: PubChem BioAssay
# ERK EGF block – qHTS Assay for Inhibitors of the ERK Signaling Pathway using a Homogeneous Screening Assay; Stimulation with EGF | HEK293-V1b, EGF-stimulated phospho-ERK AlphaScreen | Potency, µM (series often up to 11.5 µM), without a hit: at the highest dose activity change, negative = inhibition, actives largely listed as inhibitors | hit rate 0.41% among 130,000;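 note: potency is the fitted concentration of half-maximal effect; plate controls were stimulated vehicle wells for no effect and unstimulated vehicle basal for full effect; nearly all actives have a fitted effect of over 55% in size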
#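 Concentration-response of compounds against EGF-driven ERK phosphorylation in V1b-expressing HEK293 cells; 30 min preincubation, 5 min EGF, AlphaScreen detection; Normalized to DMSO basal and 25 nM EGF.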
# ERK pERK EGF – Confirmation Concentration-Response Assay for Inhibitors of the ERK Signaling Pathway using a Homogeneous Screening Assay; Stimulation with EGF | HEK293 EGF-stimulated ERK phosphorylation, AlphaScreen | hit rate 60% among 60 | AID 1725, 2009 | Potency, µM (titrated, usually from 57.5 µM), without a hit: at the top dose activity change, negative = inhibition, hits mostly inhibitors | shares compounds with ERK EGF block
# cRaf kinase inh – Assay for Inhibitors of the ERK Signaling Pathway using a Homogeneous Screening Assay: c-Raf Inhibition; shares compounds with ERK EGF block; c-Raf kinase inhibition, homogeneous biochemical assay; activity change, negative = inhibition, % at 76.9 µM; 70 tested, under 10 active
# MEK1 kinase inh – Assay for Inhibitors of the ERK Signaling Pathway using a Homogeneous Screening Assay: MEK Inhibition; shares compounds with ERK EGF block; Potency, µM (top dose mostly 76.9 µM), inactives show at the top dose activity change, negative = inhibition, usual class: inhibitors; homogeneous MEK kinase activity assay, ERK pathway; AID 1732, 2009; 70 tested, under 10 active
# Target sequence (Q02750 whole entry, looked up): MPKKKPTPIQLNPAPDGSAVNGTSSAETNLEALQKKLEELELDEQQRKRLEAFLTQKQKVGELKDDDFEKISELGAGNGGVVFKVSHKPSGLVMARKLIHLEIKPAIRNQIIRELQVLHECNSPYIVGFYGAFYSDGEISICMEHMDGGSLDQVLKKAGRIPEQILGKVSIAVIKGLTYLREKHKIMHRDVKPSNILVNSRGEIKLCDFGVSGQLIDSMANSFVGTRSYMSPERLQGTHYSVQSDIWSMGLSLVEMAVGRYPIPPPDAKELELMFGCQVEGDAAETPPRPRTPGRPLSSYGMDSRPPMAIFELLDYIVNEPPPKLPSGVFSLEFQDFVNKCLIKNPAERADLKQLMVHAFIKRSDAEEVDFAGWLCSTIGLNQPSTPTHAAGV
# * = called active by the depositor; ? = inconclusive; . = no result given; [ ] = dose if it differs, or a comment. The sample as a whole holds a higher share of hits than the screen did. Calls come from the whole dose curve; as a rule, active = well fitted curve in the direction sought with a large enough effect; inconclusive = small, poorly fitted or top-dose-only effect, or another doubt; inactive = no such curve, though single readings can be large; an effect the other way counts as inactive or inconclusive.
SMILES,ERK EGF block,others
C/C=C/C1=CC2=CC(=O)C(C)(OC(=O)c3c(C)cc(O)cc3O)C(=O)C2=CO1 (configuration not stated),0.5%,
COc1cc2oc(-c3ccccc3)cc(=O)c2cc1OC,5.7%,
CCN1/C(=C2\C(=O)N(C)C(=S)N2C)C=Cc2cc(OC)ccc21,2.4%,
Cc1ccc(NNc2c(C)nc3ccccc3nc2=O)cc1,.,ERK pERK EGF=8.91µM*;cRaf kinase inh=-5.8;MEK1 kinase inh=24.5%
CC(C)Oc1ccc(Nc2ncnc3ccccc23)cc1,-7.5%,
O=C(COC(=O)/C=C/c1cccs1)NC1CC1,2.3%,
CCc1ccc(NC(=O)CSCCN2C(=O)c3ccccc3C2=O)cc1,-11.9%,
Cn1c(=O)cc(Nc2ccccc2)c2c(=O)n(-c3ccccc3)c(=O)n(-c3ccccc3)c21,5.01µM*,ERK pERK EGF=10µM*;cRaf kinase inh=-4.7;MEK1 kinase inh=-15.3%
CC[n+]1ccccc1/C=C/c1ccc(N(C)C)cc1,-2.6%,
O=C(/C=C/c1cccc([N+](=O)[O-])c1)Nc1cc(C(=O)O)cc(C(=O)O)c1,2.8%,
CC(CC(=O)O)Nc1ccccc1O (configuration not stated),7.9%,
CCOc1ccc(CNC(=O)CCCc2cn(C)c3ccccc23)cc1OC,0.6%,
COc1ccc(-c2cc(C(=O)Nc3ccc(S(=O)(=O)Nc4onc(C)c4C)cc3)c3ccccc3n2)cc1,8.8%[57.5 µM],
O=[N+]([O-])c1ccc(NCCCNS(=O)(=O)c2ccccc2)c(Cl)c1,6.4%,
Nc1ccccc1Sc1ccccc1[N+](=O)[O-],4.6%,
O=S(=O)(CCc1ccccc1)c1nc2ccccc2s1,3.7%,
Cc1ccc(-n2cc(CN3CCC(O)(c4ccccn4)CC3)c(-c3ccc(F)cc3)n2)cc1,-4.8%,
Nc1nc(Cl)nc2c1ncn2[C@@H]1O[C@H](CO)[C@H](O)[C@H]1O,16.2%,
CCOc1ccc2cc(C3CC(c4ccco4)=NN3S(C)(=O)=O)c(=O)[nH]c2c1 (configuration not stated),-5.4%[57.5 µM],
CCOC(=O)/C=C/CCC/C=C/C(=O)c1ccccc1,-7.4%,
N#Cc1cccnc1Nc1cccc(Cl)c1,-18.6%,
Cc1nc(Nc2cccc(O)c2)c2c3c(sc2n1)CCC3,-0.9%[57.5 µM],
O=C(COC(=O)c1cccc(C(=O)OCC(=O)NC2CC2)n1)NC1CC1,-4.2%,
O=C(NCc1ccc(Cl)cc1)C1CCN(S(=O)(=O)c2ccc(F)cc2)CC1,-1.7%,
COCCNc1nc(C)nc2c1nc(-c1ccccc1)n2CCN1CCCCC1,-4.3%,
SMILES,ERK EGF block,others
CS(=O)(=O)Nc1cccc2[nH]ncc12,-3.6%,
COc1ccc(CNc2ncnc3cc(Cl)ccc23)cc1OC,-4.0%[57.5 µM],
Cc1cc2nc3ccc(=[N+](C)C)cc-3sc2cc1N,?,ERK pERK EGF=11.2%;cRaf kinase inh=?;MEK1 kinase inh=?
Cc1cc(NC(=O)c2ccc(Cl)c([N+](=O)[O-])c2)no1,-5.3%[57.5 µM],
CC1(C)Nc2ccccc2N(Cc2ccc([N+](=O)[O-])cc2)C1=O,-11.5%,
CCCCCCCCCCCCCCC[C@H](O)[C@@H](N)CO,7.3%,
COc1ccc(/C=C2\CCCc3c2nc2ccc(C)cc2c3C(=O)O)cc1O,-4.8%[57.5 µM],
COC(=O)CN1C(=S)N(c2ccc(OC)cc2)C(=O)/C1=C/c1ccc(OC)cc1,-10.1%,
CN(C)c1ccc(C(=O)c2ccc(O)cc2O)cc1,-1.2%,
COc1cccc(/C=N/Nc2ncnc3scc(-c4ccccc4)c23)c1O,4.5%,
CCCOc1ccc(/C=N/Nc2ccccc2[N+](=O)[O-])c(O)c1,?,ERK pERK EGF=?;cRaf kinase inh=?;MEK1 kinase inh=-3.5%
COC(=O)CCC(C)C1CCC2C3C(O)C[C@@H]4CC(O)CC[C@@]4(C)C3CC(O)[C@]12C (some centres not stated),33.3%,
CC1(C)C(O)C=C[C@@]2(C)C1CC(=O)O[C@@]1(C)C3=CC(=O)OC(c4ccoc4)[C@]3(C)CCC21 (some centres not stated),3.9%,
CC(C)=CCC/C(C)=C/CO,5.5%,
CC(C)COC[C@H](CN(Cc1ccccc1)c1ccccc1)N1CCCC1,12.7%[25.7 µM],
C=CCN1C(=O)/C(=C/C=C2/N(CC)c3ccc(S(=O)(=O)N(C)C)cc3N2CC)SC1=S,?,ERK pERK EGF=?;cRaf kinase inh=-2.2;MEK1 kinase inh=5.1%
O=C(Nc1nc(-c2ccccc2)cs1)c1ccc(N2CCOCC2)c([N+](=O)[O-])c1,3.98µM*,ERK pERK EGF=10µM*;cRaf kinase inh=?;MEK1 kinase inh=2.5%
COc1ccccc1NS(=O)(=O)c1cccc(C(=O)N/N=C/c2c(C)nn(-c3ccccc3)c2N2CCCC2)c1,4.9%,
N=c1oc2ccc3ccccc3c2cc1C(N)=S,-0.9%,
CCOC(=O)CC(C(=O)OCC)C1CCCCC1=O (configuration not stated),-0.2%,
COc1cccc(-c2cc(=O)c3ccc(OC)cc3o2)c1,26.1%,
COc1ccc(N=C2C(=Nc3ccc(OC)cc3)N(c3ccc(OC)cc3)C(=S)N2C(=O)c2ccc(OC)cc2)cc1,?,ERK pERK EGF=5.62µM*;cRaf kinase inh=-6.7;MEK1 kinase inh=-18.5%
COC(=O)c1ccc(C(NC(=O)OCc2ccccc2)/C(=C/[C@@H](C)C(=O)NC2CCCCC2)c2cccnc2)cc1 (some centres not stated),-8.7%,
COc1ccc(C(=O)N2CCC3(CC2)CCN(C(c2ccccc2)c2ccccc2)CC3)cc1,5.8%,
N[C@@H](CCCC(=O)O)C(=O)O,-6.9%,
SMILES,ERK EGF block,others
CCOC(=O)c1cc(NC(=O)COc2ccc([N+](=O)[O-])cc2)cc(C(=O)OCC)c1,-1.3%,
CCCCCn1c(=O)c(-c2nc3ccccc3[nH]2)c(O)c2ccccc21,-3.3%,
c1ccc(Nc2ncnc3ccc(-c4cccnc4)cc23)cc1,2.51µM*,ERK pERK EGF=3.55µM*;cRaf kinase inh=?;MEK1 kinase inh=0.5%
CC1=C(C(=O)O)N2C(=O)[C@@H](NC(=O)C(N)C3=CCC=CC3)[C@H]2SC1 (some centres not stated),9.1%,
C=CCNC1=C(Cl)C(=O)c2ccccc2C1=O,-8.1%,
Cn1c(=O)c2c(Nc3ccc(F)cc3)cc(=O)n(-c3ccccc3)c2n(C)c1=O,2.4%[57.5 µM],
NC(=S)N/N=C1/CCSc2ccc3ccccc3c21,0.0%,
N#CC(=C(\N)Sc1ccccc1N)/C(C#N)=C(/N)Sc1ccccc1N,1.41µM*,cRaf kinase inh=-14.1
COc1ccc(C(=O)N2CCC3(CCCN(c4ccc(-c5ccccc5)cc4)C3)CC2)cc1,-3.0%,
Cc1ccc(Nc2nc3ccccc3nc2Nc2c(C)n(C)n(-c3ccccc3)c2=O)cc1,8.3%,
CCN1/C(=C/C=C/c2oc3ccc(-c4ccccc4)cc3[n+]2CC)Oc2ccc(-c3ccccc3)cc21,-4.8%,
CC[n+]1c(/C=C/c2ccc(N(C)C)cc2)ccc2ccccc21,2.7%,
Cc1[nH]c2ccccc2c1/C=N/NS(=O)(=O)c1ccccc1,-9.7%,
CN1CCCC2(CCN(S(=O)(=O)c3ccccc3)CC2)C1,-1.7%,
COc1ccc(C)c2sc(NNC(=O)COc3ccccc3)nc12,-1.2%,
